Compound activity from PubChem.
CHX counter: Cycloheximide Counterscreen for Small Molecule Inhibitors of Shiga Toxin; max response, %; cell reporter, cycloheximide protein synthesis inhibition counterscreen; hit rate 12% among 300,000; in the data active = max response mostly above about 13%, no sharp cut-off; inactive = mostly below about 14%; note: read at 38.3 µM for the half of the compounds with a filed dose; 0% is about no effect
Pf growth 48h: Primary qHTS for delayed death inhibitors of the malarial parasite plastid, 48 hour incubation; P. falciparum luciferase growth in erythrocytes, 48 h; Potency, µM (highest dose often 28.7 µM), inactives show top-dose activity change, negative = inhibition, most hits filed as inhibitors; hit rate 5.9% among 310,000; AID 504832, 2011; note: potency is the fitted concentration of half-maximal effect; % is set by controls: 0 for no effect and ±100 for the full control effect
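Luciferase-expressing parasites in RBCs, 2% Hct / 0.1% parasitemia final; RPMI 1640 + 0.5% Albumax; 37 C, 5% CO2, one generation; luminescence read-out, lower signal = inhibition.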
Pf growth 96h: Primary qHTS for delayed death inhibitors of the malarial parasite plastid, 96 hour incubation; hit rate 6.9% among 320,000; Potency, µM (doses to about 28.7 µM), inactives show at the highest dose activity change, negative = inhibition, usual class: inhibitors; P. falciparum luciferase reporter growth, 96 h; AID 504834, 2011; note: potency is the fitted concentration of half-maximal effect; % is set by controls: 0 for no effect and ±100 for the full control effect
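Compounds incubated with erythrocytes infected by luciferase-expressing P. falciparum (2% hematocrit, 0.05% parasitemia final) for 96 hours, 37 C in 5% CO2. Growth inhibition scored as decreased luciferase luminescence.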
SARS PLP yeast: qHTS of Yeast-based Assay for SARS-CoV PLP. S. cerevisiae expressing SARS-CoV PLpro, growth rescue. Potency, µM (titrated, usually from 32.9 µM), without a hit: at the top dose activity, positive = growth rescue, most hits filed as activators. hit rate 0.19% among 330,000. AID 485353, 2010; calls by dose curve; note: potency is the fitted concentration of half-maximal effect; 0% is about no effect; nearly all actives have a fitted effect of over 55% in size
Shiga toxin inh: A qHTS for Small Molecule Inhibitors of Shiga Toxin | Vero cells, Shiga toxin protein synthesis inhibition reporter | inhibition, % at 38.7 µM | hit rate 9.2% among 290,000 | AID 2315, 2010; in the data active = inhibition mostly above about 28%, no sharp cut-off; inactive = mostly below about 43%; note: 0% is about no effect
NS1 inh: qHTS Assay for Inhibitors of Influenza NS1 Protein Function. Potency, µM (titrated, usually from 46.1 µM), without a hit: at the top dose activity, positive = more growth. hit rate 0.4% among 270,000; calls by dose curve; note: potency is the fitted concentration of half-maximal effect; actives are rising curves; nearly all actives have a fitted effect of over 50% in size
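Growth recovery, yeast-based: influenza A NS1 expressed in S. cerevisiae causes slow growth, and suppressors are detected by OD600. The parent strain without NS1 is used as positive control.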
The depositor's hits bear a star; i = inactive; ? = inconclusive; · = not tested or not shown; [ ] = remark or other dose. Most compounds without a hit are left out; they make up all but 21% or so of the library. Unless noted, calls come from the whole dose curve; as a rule, active = well fitted inhibition curve with a large enough effect; inconclusive = small, poorly fitted or top-dose-only effect, or another doubt; inactive = no such curve, though single readings can be large or run the other way.

SMILES	CHX counter	Pf growth 48h	Pf growth 96h	SARS PLP yeast	Shiga toxin inh	NS1 inh
Cc1cc(N)n(-c2cc(C)c3ccccc3n2)n1	46.3*	445.2%	i	-1.7%	78.6*	·
Cc1ccc(S(=O)(=O)N2CCN(C(=O)c3n[nH]c4ccccc34)CC2)cc1	·	2.62µM*	11.7µM*	-2.7%	·	·
COC(CNc1ncnc2sc(-c3ccccc3)cc12)OC	13.6	32.3%	38.1%	0.6%	25.9	1.7%
CCOCCOC(=O)c1ccc(-n2cncn2)nc1	1.1	·	?	15.3%	23.5	-46.1%
COc1ccc(-c2cc(C#N)nc(Cl)n2)cc1	0.7	-10.2%	-0.4%	-4.2%	-20.2	-49.8%
O=C1OC[C@H]2CCCN2C(=O)[C@@H](CC(=O)N(CCO)Cc2ccccc2)C/C=C\CC[C@H]1Cc1ccc(F)cc1	·	·	·	2.5%	·	·
c1ccc2c(c1)CCN(c1nc3cc4c(cc3s1)OCCO4)C2	33.8*	19.5%	·	-37.2%	15.5	-143.5%
CC(=O)NCC(=O)N1CCCC(C(=O)c2ccc(Oc3ccccc3)cc2)C1 (stereo not drawn)	13.2	2.9%	3.0%	-3.2%	19.6	-5.8%
Cc1cc2c3c(c1)C(C)CC(C)(C)N3C(=O)C2=O (stereo not drawn)	-2.0	-17.9%	0.1%	-1.4%	10.9	-5.5%
CO/N=C\c1cc(C(=O)c2ccc(Cl)cc2Cl)cn1C	-0.4	-3.3%	?	-4.4%	34.0	·
CC(=O)OCC#CCSc1nc2ccccc2n1C	0.6	1.9%	-6.8%	22.4µM*	5.7	-32.9%
CCn1c(=O)[nH]c2cc(Cl)c(Cl)cc21	·	2.4%	13.9%	·	·	-40.1%
Cn1c(SC2=CS(=O)(=O)c3ccccc32)nc2ccccc21	14.8	5.22µM*	4.9%[5.75 µM]	-3.9%	37.1	-6.3%
O=C(Nc1cccc2cccnc12)C(Cl)(Cl)Cl	10.5	·	·	·	28.5	·
O=C(NC1CCS(=O)(=O)C1)c1ccc(Br)o1 (stereo not drawn)	-7.1	41.1%	36.8%	-0.9%	-3.8	-0.1%
CC(=O)c1c(C)[nH]c(C(=O)CSc2nc3ccccc3n2C)c1C	-2.3	-0.3%	?	5.1%	-10.1	4.2%
COc1ccc(OC)c(NC(=O)C(=O)NNC(=O)C23CC4CC(CC(C4)C2)C3)c1	0.6	?	0.3%	-1.5%	17.7	3.8%
COC(=O)C1=C(c2ccc(F)cc2OCc2ccccc2)C[C@@H]2CC[C@H]1N2C(=O)NCC1CC1	·	10.4µM*	?	1.4%	·	·
O=C(NCc1ccco1)c1ccc(-c2csnn2)cc1	8.2	?	20.1%	0.3%	23.9	2.3%
NS(=O)(=O)c1ccc(CNC(=O)Cc2ccccc2[N+](=O)[O-])cc1	-2.6	19.4%	179.6%	4.8%	-8.5	-7.7%
CCCCc1ncc(CN2CCCC(C(=O)c3ccc(SC)cc3)C2)[nH]1 (stereo not drawn)	-5.4	9.28µM*	24.6%[5.75 µM]	-1.6%	-13.8	1.9%
CC(C)(C)c1ccc(NC(=O)N2CCCN(c3c(Cl)cncc3Cl)CC2)cc1	-2.5	10.4µM*	?	0.8%	-5.3	-3.0%
CC(=O)c1c(C)[nH]c(C(=O)OC(C)C(=O)Nc2cc(S(=O)(=O)N3CCCCC3)ccc2Cl)c1C (stereo not drawn)	-4.1	-4.9%	-20.4%	21.5%	-6.2	14.1%
CCCCCn1c(=O)c(C(=O)Nc2ccccc2N)c(O)c2ccccc21	-2.5	4.15µM*	334.1%	-10.0%	·	7.1%
COc1ccc(S(=O)(=O)N2CCN(C(=O)c3ccccn3)CC2)cc1	·	0.0%	-1.4%	-1.0%	·	·
SMILES	CHX counter	Pf growth 48h	Pf growth 96h	SARS PLP yeast	Shiga toxin inh	NS1 inh
COc1ccc(NC(=O)c2ccc3c(c2)N(C)CCS3)cc1	59.5*	201.3%	?	-1.0%	66.7*	-3.8%
CSc1ccccc1OCc1cc(C(=O)N2CCSCC2)no1	60.5*	49.6%	0.0%	17.2%	99.5*	-41.3%
O=C(COC(=O)c1cc(S(=O)(=O)Nc2ccccc2Cl)ccc1O)Nc1ccc(F)c(F)c1F	·	·	·	0.2%	·	·
COc1ccc(C2CC2/C(=N/O)c2ccccc2)cc1 (stereo not drawn)	31.2*	51.8%	130.3%	-4.2%	44.9	·
CC[C@@]1(C(=O)OC)N[C@H](CN(C)S(=O)(=O)c2ccc(OC(F)(F)F)cc2)[C@@H]2C(=O)N(C)C(=O)[C@@H]21	·	·	·	-1.6%	·	·
CCCCCn1cnc2sc(-c3ccccc3)cc2c1=O	47.3*	187.8%	99.4%	-5.2%	61.0*	-16.3%
CC(C)CCNC(=O)C(=O)NCc1ccccc1	2.0	3.5%	?	-0.6%	12.3	5.2%
CCCN(CCC)S(=O)(=O)c1ccc(C(=O)N2CCOCC2)cc1	-2.9	·	-20.4%	28.4%	18.4	0.7%
O=C(COC(=O)c1ccc(Br)o1)NCCc1ccccc1	7.7	-7.3%	?	-1.0%	46.3	-1.3%
Cc1ccc(OCC(=O)Nc2ccc(Cl)cc2)c([N+](=O)[O-])n1	·	407.8%	318.0%	3.2%	·	·
O=C(Nc1ccc2ccccc2c1)C(c1ccccc1)C1CCCC1 (stereo not drawn)	9.2	8.28µM*	2.08µM*	-59.0%	34.3	-45.1%
COc1ccc(-c2nonc2NC(=O)c2oc3ccccc3c2C)cc1OC	1.2	?	10.4µM*	-1.3%	-6.0	-14.4%
Cc1ccc(-n2c(C)nn(CCOc3ccccc3)c2=O)cc1	35.1*	141.9%	332.7%	2.4%	67.0*	0.8%
CC1CCCCC1NC(=O)Cc1ccc(S(=O)(=O)N2CCOCC2)s1 (stereo not drawn)	·	?	11.7µM*	-0.3%	·	·
Cc1[nH]c(-c2ccco2)nc1C(=O)O	-1.2	10.5%	6.57µM*	-7.0%	-9.0	7.2%
COC(=O)C1=C(c2cccc(OCc3ccccc3)c2)C[C@@H]2CC[C@H]1N2C(=O)NCc1ccc2[nH]ccc2c1	·	13.1µM*	?	1.3%	·	·
CCOC(=O)COc1ccc2nsnc2c1Cl	-2.6	19.2%	49.1%	0.6%	-2.2	?
COc1ccc(-c2csc(N(CC3CCCO3)C(=O)c3ccc(C)cc3)n2)cc1 (stereo not drawn)	-3.3	5.22µM*	10.4µM*	1.6%	-14.5	6.4%
CCOC(=O)c1cnn(-c2cc(C)c3cc(C)cc(C)c3n2)c1N	·	·	·	·	·	-5.0%
O=C(NN1CCN(Cc2ccccc2)CC1)c1ccc(Cl)cc1	1.5	-14.3%	-13.3%	0.6%	-5.4	-3.0%
Cn1cnnc1Sc1cc(N2CCN(S(=O)(=O)c3ccc(Cl)c(Cl)c3)CC2)ccc1[N+](=O)[O-]	-3.7	11.7µM*	-2.0%	6.4%	0.9	24.8%
CCOc1ccc(OCC(=O)Nc2nccs2)cc1	12.6	-59.7%	3.5%	-3.9%	-2.0	-8.6%
COc1ccc(NC(=O)c2oc3ccccc3c2C)c(OC)c1	16.1*	17.5%	-14.4%	-4.2%	46.5*	-4.4%
CC(=O)NC1(C(F)(F)F)NC(=O)N(c2ccc(F)cc2)C1=O (stereo not drawn)	-1.2	3.2%	166.6%	-0.4%	-14.5	-0.4%
